From PubChem BioAssay (NCI)
The panel holds about 79,000 compounds, 15% with a hit somewhere; the sample as a whole holds those more often. Activity calls are given as the source filed them. No stated cut-off is given here; in the data, active means growth inhibition above about 70%; inactive means the rest.

How the values were obtained:
[1] = NCI Yeast Anticancer Drug Screen. Data for the rad50 strain (AID 155);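 further: 0% = growth of vehicle-only cultures of the same strain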; conditions: S. cerevisiae rad50 strain growth inhibition; at 50.0 µM; active compounds read high
Outline: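 DNA repair mutant yeast, compound exposure, growth read-out; inhibition is taken relative to vehicle.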

[2] = NCI Yeast Anticancer Drug Screen. Data for the mec2-1 strain (AID 157); conditions: S. cerevisiae mec2-1 strain, at 50.0 µM, active compounds read high
Outline: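 mec2-1 yeast strain, carrying an alteration in DNA damage repair or cell cycle control, was exposed to compounds; growth inhibition was measured relative to vehicle-treated controls.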

[3] = NCI Yeast Anticancer Drug Screen. Data for the sgs1 mgt1 strain (AID 161);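 further: 0% = growth of cultures given vehicle only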; conditions: S. cerevisiae sgs1 mgt1 strain, at 50.0 µM, active compounds read high
Outline: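 Percent growth inhibition was derived by comparing compound-exposed mutant yeast with vehicle-exposed cultures. The strain carries alterations in DNA damage repair.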

[4] = NCI Yeast Anticancer Drug Screen. Data for the cln2 rad14 strain (AID 165);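 further: 0% = growth equal to vehicle treated cultures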; conditions: S. cerevisiae cln2 rad14 strain, at 50.0 µM, active compounds read high
Outline: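 Yeast carrying cln2 and rad14 alterations (cell cycle control and DNA damage repair) were exposed to compounds. Growth inhibition was measured against vehicle-treated controls.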

[5] = NCI Yeast Anticancer Drug Screen. Data for the bub3 strain (AID 167); conditions: S. cerevisiae bub3 mutant strain, at 50.0 µM, active compounds read high
Outline: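 In this screen, a yeast mutant lacking normal mitotic checkpoint function is challenged with compound. Relative growth versus vehicle gives the inhibition value.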

[6] = NCI Yeast Anticancer Drug Screen. Data for the mlh1 rad18 strain (AID 175); conditions: S. cerevisiae mlh1 rad18 strain growth inhibition; at 50.0 µM; active compounds read high
Outline: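 Growth inhibition of the yeast strain was measured after compound exposure and expressed relative to vehicle-treated controls. The strain carries defined defects in DNA damage repair.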

Measured: growth inhibition

CCCCCCCCCCCCCCCC[As](CCCCCCCCCCCCCCCC)SC1OC(COC(C)=O)C(OC(C)=O)C(OC(C)=O)C1OC(C)=O (stereo unspecified)
inactive: [1] 6.55% | [2] 3.55% | [3] 19.9% | [4] -4.7% | [5] 1.5% | [6] 3.55%

Cc1cc(NC(=O)Oc2ccc([N+](=O)[O-])cc2)ccc1S(=O)(=O)F
inactive: [1] 1.85% | [2] 39.4% | [3] 14.2% | [4] 4% | [5] 28.6% | [6] 35%

CC(O)CN(CCN(CC(C)O)CC(C)O)CC(C)O.[Cl-].[Zn+2] (stereo unspecified)
inactive: [1] 14.9% | [2] 9.25% | [3] 17.4% | [4] 10.7% | [5] 8.8% | [6] 6.1%

CCC(C(C)C)C1NC1C(C)C1CCC2C3CC=C4CC(OC(C)=O)CCC4(C)C3CCC12C (stereo unspecified)
active: [1] 95.8% | [2] 99.2% | [3] 99.1% | [4] 98.3% | [5] 98.6% | [6] 98.7%

C=CCOC(=O)Cc1ccccc1
inactive: [1] 20.5% | [2] -5.35% | [3] 4.9% | [4] -31.9% | [5] -39.2% | [6] -3.9%

O=Cc1ccccc1O.[Nd]
inactive: [1] -0.65% | [2] -33.6% | [3] 17.2% | [4] 6.65% | [5] 3.9% | [6] 6.6%

c1cc2[se][se]c3c4cccc5[se][se]c(c(c1)c23)c54
inactive: [1] 1.05% | [2] -8.7% | [3] -26.8% | [4] -3.95% | [5] -1.8% | [6] -31.1%

C=CCSc1nc2ccccc2c(=O)n1-c1cc(OC)c(Cl)cc1OC
inactive: [1] 9% | [2] -20.9% | [3] 15.1% | [4] 8.45% | [5] 42.5% | [6] -9.25%

O=C(c1ccc(Cl)cc1)N1CCOCC1
inactive: [1] -4.45% | [2] -15.2% | [3] -7.6% | [4] -29.4% | [5] -53% | [6] -7.95%

CC(=O)N(N=O)c1cc(Cl)ccc1Cl
inactive: [1] -2.75% | [2] -11.1% | [3] 3.15% | [4] -2.15% | [5] -5.5% | [6] -1.45%

CC1C(C)(C)P(=O)(Oc2cccc3cccnc23)C1(C)C (stereo unspecified)
inactive: [2] 64.7% | [4] 64.6% | [6] 57.2%
active: [1] 83.3% | [3] 84.5% | [5] 99%

N#CCC(=O)c1ccccc1
inactive: [1] 3.3% | [2] 29.9% | [3] -0.25% | [4] -20.7% | [5] -10.9% | [6] 1.4%

CC(=O)OC1CC2(O)C(CCC3(C)C(c4ccc(=O)oc4)CCC32O)C2(C)CCC(O)C=C12 (stereo unspecified)
inactive: [1] 7.25% | [2] -11.4% | [3] -1.75% | [4] -1.75% | [5] -3.4% | [6] 14.8%

S=C(N=Nc1ccccc1)NNc1ccccc1.[Ni]
inactive: [1] 12.3% | [2] -15.3% | [3] 2% | [4] 6.25% | [5] 26.8% | [6] 0.5%

CC1CCCCN1 (stereo unspecified)
inactive: [1] 5.35% | [2] -1% | [3] -9.85% | [4] 10.2% | [5] 13.5% | [6] 2.85%

CN(C)CC1C(O)C2CCN1CC2 (stereo unspecified)
inactive: [1] 3.95% | [2] 9.3% | [3] -3.1% | [4] -5.3% | [5] -5.5% | [6] -1.85%

CCOP(=O)(CC(=O)c1cc2ccccc2[nH]1)OCC
inactive: [1] -3.5% | [2] 12.6% | [3] -2.1% | [4] 1.2% | [5] -8.1% | [6] -19.8%

[CH3][Sn]([CH3])([O]S(=O)c1ccc(Cl)cc1)[O]S(=O)c1ccc(Cl)cc1 (stereo unspecified)
inactive: [1] 15.7% | [2] -9.3% | [3] -19.8% | [4] 14.7% | [5] -4.7% | [6] -11.1%

Cc1cc(CCl)c(O)c(CCl)c1
inactive: [1] -22.1% | [2] 0.5% | [3] -4.7% | [4] -49.7% | [5] -18.9% | [6] 22.5%

O=NN1CCCCCC1C(=O)O (stereo unspecified)
inactive: [1] -22.1% | [2] 1% | [3] -20.9% | [4] -24.7% | [5] 2.7% | [6] -0.25%

CCCCCCCCCCCCCCCC[As](CCCCCCCCCCCCCCCC)SCC1OC(OC(C)=O)C(OC(C)=O)C(OC(C)=O)C1OC(C)=O (stereo unspecified)
inactive: [1] -3.8% | [2] 3.45% | [3] 6% | [4] 1% | [5] -20.1% | [6] -20.6%
